Reference: PubChem BioAssay (NCI)
About 79,000 compounds went through this panel and 15% of them were active in at least one assay; those are over-represented in the sample as a whole. Activity calls are given as the source filed them. No stated cut-off is given here; in the data, active means growth inhibition above about 70%; inactive means the rest.

Tests used:
[1] = NCI Yeast Anticancer Drug Screen. Data for the rad50 strain (AID 155);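 further: 0% = growth of vehicle-only cultures of the same strain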; settings: S. cerevisiae rad50 strain growth inhibition, active compounds read high
Summary of the method: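 Inhibition values express reduced yeast growth in compound-treated cultures relative to vehicle-treated controls.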

[2] = NCI Yeast Anticancer Drug Screen. Data for the mec2-1 strain (AID 157); settings: S. cerevisiae mec2-1 strain, active compounds read high
Summary of the method: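 Strain: mec2-1 (DNA repair/cell cycle alteration). Compound exposure, then growth measured; inhibition expressed relative to vehicle.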

[3] = NCI Yeast Anticancer Drug Screen. Data for the sgs1 mgt1 strain (AID 161);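 further: 0% = growth of cultures given vehicle only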; settings: S. cerevisiae sgs1 mgt1 strain, active compounds read high
Summary of the method: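 Genetically altered yeast, compound exposure, growth inhibition relative to vehicle.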

[4] = NCI Yeast Anticancer Drug Screen. Data for the cln2 rad14 strain (AID 165);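 further: 0% = growth equal to vehicle treated cultures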; settings: S. cerevisiae cln2 rad14 strain, active compounds read high
Summary of the method: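 Compounds are applied to the cln2 rad14 yeast strain, and growth is then compared with that of vehicle-treated cultures to give inhibition.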

[5] = NCI Yeast Anticancer Drug Screen. Data for the bub3 strain (AID 167); settings: S. cerevisiae bub3 mutant strain, active compounds read high
Summary of the method: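 Steps: expose the mutant yeast strain to compound; grow alongside vehicle-treated cultures; measure growth; express inhibition against the vehicle cultures.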

[6] = NCI Yeast Anticancer Drug Screen. Data for the mlh1 rad18 strain (AID 175); settings: S. cerevisiae mlh1 rad18 strain growth inhibition, active compounds read high
Summary of the method: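 Read-out is yeast growth inhibition, calculated against vehicle-only controls. The compound was applied to a strain engineered with DNA damage repair alterations.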

[7] = at 5.0 µM (retest, dose inferred, filed as 0.5)
[8] = at 50.0 µM (retest, dose inferred, filed as 5.0)

Measured: growth inhibition

CC[C@@]1(OP(=O)(O)O)C(=O)OCc2c1cc1n(c2=O)Cc2cc3ccccc3nc2-1
inactive: [2]; [7] 33% | [3]; [7] 6% | [3]; [8] -37% | [4]; [7] -11% | [4]; [8] -58% | [4]; at 50.0 µM 67% | [5]; [7] 14% | [5]; [8] -15% | [6]; [7] 49%
active: [1]; [7] 89% | [1]; [8] 92% | [1]; at 50.0 µM 79.2% | [2]; [8] 95% | [2]; at 50.0 µM 87.1% | [3]; at 50.0 µM 80.7% | [5]; at 50.0 µM 77.2% | [6]; [8] 86% | [6]; at 50.0 µM 74.2%

Nc1cccc2c(O)cccc12
inactive: [1]; [7] -1% | [1]; [8] 21% | [1]; at 50.0 µM 21.6% | [2]; [7] 3% | [2]; [8] 18% | [2]; at 50.0 µM 9.3% | [3]; [7] -1% | [3]; [8] 15% | [3]; at 50.0 µM 20.8% | [4]; [7] 2% | [4]; [8] 12% | [4]; at 50.0 µM 44.2% | [5]; [7] 2% | [5]; [8] 15% | [5]; at 50.0 µM 8.55% | [6]; [7] -2% | [6]; [8] 28% | [6]; at 50.0 µM 50.2%

O=C1C(CCl)=CS(=O)(=O)c2ccccc21
inactive: [1]; [7] 10% | [2]; [7] 17% | [3]; [7] 16% | [4]; [7] 5% | [5]; [7] 4% | [6]; [7] 36%
active: [1]; [8] 99% | [1]; at 50.0 µM 99.1% | [2]; [8] 99% | [2]; at 50.0 µM 99.3% | [3]; [8] 99% | [3]; at 50.0 µM 99.2% | [4]; [8] 99% | [4]; at 50.0 µM 99.3% | [5]; [8] 99% | [5]; at 50.0 µM 99.3% | [6]; [8] 99% | [6]; at 50.0 µM 99.2%

CS(=O)c1cc(=O)c2ccccc2s1 (stereo not given)
active: [1]; [8] 85% | [1]; at 50.0 µM 98.2% | [2]; [8] 73% | [2]; at 50.0 µM 98.9% | [3]; at 50.0 µM 99.3% | [4]; at 50.0 µM 84.4% | [5]; [8] 95% | [5]; at 50.0 µM 96.2% | [6]; [8] 88% | [6]; at 50.0 µM 99%
inactive: [1]; [7] 6% | [2]; [7] -4% | [3]; [7] 19% | [3]; [8] 67% | [4]; [7] 10% | [4]; [8] 60% | [5]; [7] 0% | [6]; [7] 14%

S=P([S][Sn]([S]P(=S)(c1ccccc1)c1ccccc1)([c]1ccccc1)[c]1ccccc1)(c1ccccc1)c1ccccc1
active: [1]; [8] 82% | [2]; [8] 73% | [3]; [8] 96% | [3]; at 50.0 µM 91.9% | [4]; at 50.0 µM 89.9% | [5]; at 50.0 µM 89.2% | [6]; [8] 92% | [6]; at 50.0 µM 77.8%
inactive: [1]; [7] 22% | [1]; at 50.0 µM 34.9% | [2]; [7] 21% | [2]; at 50.0 µM 19.6% | [3]; [7] 33% | [4]; [7] 25% | [4]; [8] 48% | [5]; [7] 24% | [5]; [8] 69% | [6]; [7] 33%
